Compounds without any hit were thinned out: in the full panel of roughly 83,000, 20% have a hit.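 In brief: 96-well plates, 48 h treatment, single concentration, percent growth endpoint.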 Values without a mark were called inactive. The source made the active and inactive calls.

The assay concerns RPMI-8226 leukemia. Kind of assay: NCI-60 one-dose screen, 48 h (100 = growth as untreated, 0 = no growth, -100 = all killed). The settings on record: 10 µM unless noted. The protocol: Growth inhibition of the RPMI-8226 human tumor cell line is measured as a screen for anti-cancer activity. Cells are grown in 96 well plates and exposed to the test compound for 48 hours. Compounds are tested at a single concentration, which is 10^-5 M for most compounds. The reported endpoint is percent growth (GI% or GIPRCNT), where numbers from 0 - 100% represent growth inhibition, and numbers from -100% - 0 represent cell death. For example, a value of 40 represents 60% growth inhibition. A value of 0 means no net growth occurred over the course of the experiment. A value of -40 indicates 40% of cells at the beginning of the experiment died by the end of the experiment. A value of -100 means all cells are dead at the end of the experiment.
NCI-60 Human Tumor Cell Lines Screen was performed using the standard one-dose NCI protocol, which is described in more detail at https://dtp.cancer.gov/discovery_development/nci-60/default.htm.
Compounds with GIPRCNT values below 10 were considered active. Activity score was based on GIPRCNT using the following formula: […]
Score is 0 for GIPRCNT values of 100 or above, 50 for GIPRCNT values of 0, and 100 for GIPRCNT values of -100.
Consider `CCCC(C(=O)OCC)C(C)OC(=O)OCC` (stereo not given), for which the growth was 101%.

For the compound `CC/C=C\C/C=C\C[C@H](O)C/C=C1/C(=O)C=C[C@H]1C/C=C\CCC(=O)OC`, the growth is 3.22% [8.25 µM] (active).

Regarding `O=c1c2cccc3c(Nc4ccc(F)cc4)ccc(c32)c2nc3ccccc3n12`, the growth was 57.4%.

Turning to `COc1ccc(-c2nnc(COc3ccc(NS(=O)(=O)c4ccc(OC)cc4)cc3F)o2)cc1`, the growth is 43.4%.

In the case of `O=C(Cc1n[nH]c(=O)c2ccccc12)OCc1c(Cl)cccc1Cl`, the growth was 63.7%.

`COc1ccc(C(=O)c2cc(OC)c(OC)c(OC)c2)cc1/C=C/C(=O)c1ccc(OC)c(OC)c1`: the growth is 8.82% (active).

As for `O=C1c2ccccc2C(=O)c2c1oc1oc3c(c(=O)c21)c(=O)n(-c1ccccc1)c1ccccc31`, the growth was 19.6%.

Regarding `CCCCCCCCCCCCNC(=S)N/N=C/c1ccc(Cl)c(Cl)c1`, the growth was 102%.

For `Cc1nc(Nc2cccnc2)sc1C(=O)/C=C/c1ccc(Cl)cc1`, the growth is -4.94% (active).

As to `Cc1ccc(-c2csc3nc(C)c(CCCl)c(=O)n23)cc1`, the growth was 83.8%.

In the case of `COC12CC(=O)C(C(C)=O)=C(O)C1(C)c1c(O)c(C)c(O)c(C(C)=O)c1O2` (stereo not given), the growth was 44.5%.

`CCCCC(N)(C(=O)O)C1CCCC1` (stereo not given): the growth is 111%.

With `Cn1c(C(N)=O)cc2c1-c1nc(NC3CCCCC3)ncc1CCC2`, the growth was 93.5%.

As for `O=C1NC(Cc2c[nH]c3ccccc23)C(=O)N1Cc1ccc(Cl)cc1` (stereo not given), the growth is 73.1%.

As to `O=C(/C=C/c1ccccc1)n1c(-c2ccc(Cl)cc2)nc2ccccc21`, the growth is -31.1% (active).

For `CCC(C)NCC(=O)O` (stereo not given), the growth is 90.1%.

`COc1ccc2c(c1)NC(=O)CN2c1nc(NC2CC2)nc2ccccc12`: the growth was 32.7%.

As for `CC(=O)Nc1ccc2c(c1)/C(=C\C=C/c1ccc([N+](C)(C)C)cc1)c1ccccc1-2`, the growth is 73.6%.

Turning to `COc1ncc(-c2ccc3ncnc(Nc4cccc(Cl)c4)c3c2)cc1NS(=O)(=O)CCN1CCOCC1`, the growth is 12.7%.

Consider `Cc1oc2nc[nH]c(=O)c2c1C(=O)/C=C/c1ccc(Cl)cc1`, for which the growth is -14.1% (active).

Consider `CCO/C=N/NC(=O)c1ccncc1`, for which the growth is 108%.

For `CC(C)(C)c1cc(-c2nc3ccc(N4CCN(CCO)CC4)cc3[nH]2)cc(C(C)(C)C)c1O`, the growth is 1.15% (active).

With `COc1cccc(NC(=O)Cn2cc3c(=O)oc4ccccc4c3n2)c1`, the growth was 97.9%.

On to `Nc1nc(-c2cc3ccccc3o2)cc(=O)c(=O)[nH]1`, for which the growth is 95.7%.

For the compound `Nc1c(C(=O)Nc2ccccc2)sc2nc3c(cc12)CN(Cc1ccccc1)CC3`, the growth is 79.6%.

As to `COc1ccc(/C=C\c2cc(OC)c(OC)c(OC)c2)c(NS(=O)(=O)c2ccc(C(C)(C)C)cc2)c1O`, the growth was 27.9%.

On to `Cc1ccc2c(c1)C(=O)C(c1c(-c3[nH]c(=O)c4ccc(C)cc4c3O)c(O)c3ccccc3c1O)=NC2=O`, for which the growth was 32.8%.

On to `CCCCCc1c(C)[nH]c(/C=c2\[nH]/c(=C3/C=c4ccccc4=N3)cc2OC)c1C`, for which the growth is -49.5% (active).

For the compound `COc1ccc2c(c1)C=CC(C#N)N2C(=O)c1ccccc1` (stereo not given), the growth was 22%.

Turning to `COc1cc(Cn2c(-c3nonc3N)nc3ccccc32)ccc1C`, the growth is 19.2%.

On to `COc1ccc(OC)c(C(=O)c2oc3ccc(Br)cc3c2N)c1`, for which the growth was -16.5% (active).

`Cc1cnc(NC(=O)C(Cc2ccccc2)NC(=O)c2ccccc2)s1` (stereo not given): the growth was -15.7% (active).

`Cc1cccc(NC(=O)c2sc3nc4c(cc3c2N)CCCC4)c1`: the growth was 12.7%.

Consider `O=C(Cc1c(F)cccc1Cl)Nc1ccc(S(=O)(=O)Nc2ncccn2)cc1`, for which the growth is 70.4%.

For the compound `COC(=O)CCCCN=Cc1c(O)c(O)c(C(C)C)c2cc(C)c(-c3c(C)cc4c(C(C)C)c(O)c(O)c(C=NCCCCC(=O)OC)c4c3O)c(O)c12`, the growth is 17.7%.

`CCN(Cc1ccccc1)c1ccc(SC#N)cc1`: the growth was 80.3%.

Consider `FC(F)(F)c1cccc(-n2nnc3cnc(Nc4ccc(N5CCCCC5)cc4)nc32)c1`, for which the growth was 90.9%.

Consider `CCCC1OC(c2ccc(C(C)C)cc2)OCC1CC` (stereo not given), for which the growth was 104%.

On to `O=S(=O)(NCCCNc1cc(-c2cn(-c3ccccc3)nc2-c2cccc(O)c2)ccn1)c1ccc(Br)cc1`, for which the growth is 3.52% (active).

Regarding `Nc1nc(N)c2nc(CNc3ccc(C(=O)CC(CCC(=O)O)C(=O)O)cc3)cnc2n1` (stereo not given), the growth is 58.3%.

Values taken from PubChem BioAssay (NCI).
